Inconclusive results are not listed. Calls of active or inactive are those of the source. The call rests on the fitted dose curve; in most records, active means well fitted inhibition curve with a large enough effect; inconclusive means small, poorly fitted or top-dose-only effect; inactive means no such curve, though single readings can be large or run the other way.
Test: Acumen qHTS Assay for Inhibitors of the mTORC1 Signaling Pathway in MEF (Tsc2-/-, p53-/-) Cells: Hit Validation;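 further: phospho-rpS6 Ser235/236 immunofluorescence normalized to propidium iodide cell count; nearly all actives have a fitted effect of over 65% in size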;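 on activity change, negative = inhibition: cells exposed to compound for 24 hours; plate controls were DMSO for no effect and 7.5 nM rapamycin control for full effect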
Conditions: Acumen imaging; activity change, negative = inhibition: at 37.3 µM (top of the series)
Potency means the concentration at half of the fitted maximal effect.

Structure (SMILES) | Potency | activity change, negative = inhibition [%]
COc1ccc(Nc2cc(C)nc(-n3nc(C)cc3C)n2)cc1Cl | 0.147 µM (active) | 
COc1ccc2cc(CNc3ccccc3)c(=O)n(CC(=O)Nc3ccc(C)cc3C)c2c1 |  | -44
O=S(=O)(c1cccc2cnccc12)N1CCCNCC1 |  | -7.7
CCCCOc1ccccc1C1CC(=O)Nc2ccc3ccccc3c21 (configuration not stated) |  | -10.2
CCOc1ccc(-c2nc(SCC(=O)c3ccccc3)n[nH]2)cc1 |  | -131
CCCSc1oc(-c2ccco2)nc1S(=O)(=O)c1ccc(Br)cc1 |  | 4.39
CCN(CC)S(=O)(=O)c1ccc(NC(=O)CCc2c(C)nc3cc(-c4ccc(Cl)cc4)nn3c2C)cc1 |  | -101
CCC(=O)C1=C(c2ccc(Cl)cc2)N(C(=O)CC)n2c(C)nnc2S1 |  | -10.3
CCN(C(=O)C(NS(=O)(=O)c1ccc(Br)s1)c1ccccc1)c1ccc(C)c(C)c1 (configuration not stated) |  | -46.3
CCS(=O)(=O)c1ncc(Cl)c(C(=O)Nc2ccccc2)n1 | 1.31 µM (active) | 
COc1cccc(-c2nc(SCC(=O)NCC3CCCO3)c(-c3ccc(F)cc3)[nH]2)c1 (configuration not stated) |  | -3.33
CCSc1ccccc1C(=O)Nc1ccc(-c2nc3ccccc3s2)c(O)c1 | 13.1 µM (active) | 
CCOc1ccc(C(=O)Nc2ccc3nc4c(c(Nc5ccccc5OC)c3c2)CCCC4)cc1 |  | -66.6
COCCCNC(=O)c1ccc(CSc2nc3cccnc3n2Cc2ccc(OC)cc2)cc1 |  | 2.82
CC(C)CCNC(=O)c1cccc(Nc2nc3ccccc3n3nnnc23)c1 |  | -88.5
O=C(Nc1ccc2oc(-c3ccc4ccccc4c3)nc2c1)c1cc(Br)ccc1Cl | 9.27 µM (active) | 
Cc1cccc(OCc2ccc(-c3nc(C#N)c(NCCN(C)C)o3)o2)c1 |  | 0.2
C#CCN1C(=O)C(O)(CC(=O)c2ccc(OC)c(OC)c2)c2cc(Br)ccc21 (configuration not stated) |  | -24.1
CCS(=O)(=O)c1ncc(Cl)c(C(=O)N2CCN(c3cccc(Cl)c3)CC2)n1 | 1.31 µM (active) | 

Structure (SMILES) | Potency | activity change, negative = inhibition [%]
CCCCS(=O)(=O)c1oc(-c2ccc(F)cc2)nc1S(=O)(=O)c1ccc(C)cc1 | 4.65 µM (active) | 
COc1ccc(Cl)cc1NC(=O)CCCS(=O)(=O)c1nc(-c2ccc(OC)c(OC)c2)cc(C(F)(F)F)n1 | 10.4 µM (active) | 
COc1ccc(NS(=O)(=O)c2ccc(-n3cccn3)cc2)cc1OC |  | -78.8
CCOc1ccc(NC(=O)c2sc3nc4c(cc3c2N)CCCCCC4)cc1 | 9.27 µM (active) | 
Cc1ccc(C)c(NC(=O)Nc2cc3c(cc2N2CCCCC2)n(C)c(=O)n3C)c1 |  | 3.56
Cc1nnc(C(=O)NC(C)(C)c2nc(C(=O)NCc3ccc(F)cc3)c(O)c(=O)n2C)o1 |  | -4.28
Cc1cccc(C(=O)Nc2c3c(nn2-c2ccc(Cl)cc2)CS(=O)(=O)C3)c1 |  | 12.6
Cc1ccc2[nH]c(=O)c3cc(C(=O)NCCCN4CCC(C)CC4)sc3c2c1 | 13.1 µM (active) | 
CCOC(=O)C1CCN(C(=O)CSc2c3c(nc4ccc(Cl)cc24)CCCC3)CC1 |  | -5.08
CN(C)c1ccc(Nc2nc3ccccc3n3nnnc23)cc1 |  | -10
CC1C(=O)Nc2ccc(S(=O)(=O)Nc3ccccc3Br)cc2NC1=O (configuration not stated) |  | 8.5
CCN1CCOC(=O)C1CC(=O)Nc1cc(C)ccc1OC (configuration not stated) | 10.4 µM (active) | 
Cc1ccc(C)c(S(=O)(=O)NCC(c2ccco2)S(=O)(=O)c2ccc(F)cc2)c1 (configuration not stated) |  | -16.2
COc1ccc(-c2cc(C(F)(F)F)nc(S(=O)(=O)CCCC(=O)Nc3ccccc3C(F)(F)F)n2)cc1OC | 13.1 µM (active) | 
COc1ccc(N2CC(c3nc(-c4cc(OC)c(OC)c(OC)c4)no3)CC2=O)cc1Cl (configuration not stated) |  | 5.08
CCC(C(=O)N1CCN(c2cccc(C)c2C)CC1)n1nc(C)c2sc3ccccc3c2c1=O (configuration not stated) |  | -0.603
Cc1ccc(Nc2nc(C(N)=O)c(NC(=O)c3ccccc3Br)s2)cc1 | 5.85 µM (active) | 
CN(Cc1ccccc1)C(=O)CSc1c2c(nc3ccc(Cl)cc13)CCCC2 |  | 9.63

— PubChem BioAssay AID651784 (National Center for Advancing Translational Sciences (NCATS), 2012)
